From PubChem BioAssay
KB-V1 cytotox: qHTS assay for MDR1-selective chemotherapeutics: Primary screen using the drug-selected MDR subline cells KB-V1; KB-V1 MDR cells viability, CellTiter-Glo, 72 h; 400,000 tested, 3.4% active; Potency, µM (titrated, usually from 46.1 µM), most hits filed as cytotoxic; AID 1347076, 2019; also: nearly all actives have a fitted effect of over 60% in size
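KB-V1 MDR subline cells in DMEM (phenol-red free, 10% FBS) exposed to compounds in qHTS concentration series for 72 h at 37 degrees C. Viability read by CellTiter-Glo luminescence; concentration-effect curves fitted after normalization and correction.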
HT1080 IDH1KD tx: qHTS for induction of synthetic lethality in tumor cells producing 2HG: qHTS for the HT-1080-IDH1KD cell line | HT-1080 IDH1 knockdown viability, ATP luminescence, 48 h | Potency, µM (series often up to 46.1 µM), hits mostly cytotoxic | 360,000 tested, 2% active | AID 686971, 2013
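After a 2 h attachment period, IDH1KD HT-1080 cells took pin-transferred compound for 48 h at 37 °C; ATP-based luminescence after 10 min room-temperature reagent incubation reported viability.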
SW480 rerep: A quantitative high throughput screen for small molecules that induce DNA re-replication in SW480 colon adenocarcinoma cells; 340,000 tested, 1.8% active; AID 624297, 2012; SW480 DNA re-replication, Hoechst DNA content imaging, 48 h; Potency, µM (highest dose often 46.1 µM), actives largely listed as activators; also: nearly all actives have a fitted effect of over 55% in size
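First, 250 cells per well were seeded. Next, compound or vehicle (23 nL) was pinned in, plates sat 48 hr at 37 C. Finally Hoechst was added for 40 min before fluorescence scanning.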
HT1080-NT tox: qHTS for induction of synthetic lethality in tumor cells producing 2HG: qHTS for the HT-1080-NT fibrosarcoma cell line | HT-1080-NT fibrosarcoma viability, CellTiter-Glo ATP luminescence, 48 h | Potency, µM (top dose mostly 46.1 µM), usual class: cytotoxic | 360,000 tested, 1.6% active | AID 686970, 2013;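 also: NT is the 2HG producing partner of a matched IDH1 knockdown line; nearly all actives have a fitted effect of over 55% in size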
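A 48-hour cytotoxicity screen used HT-1080-NT cells plated 2 hours before compound delivery. ATP-based CellTiter-Glo luminescence measured viability, normalized to DMSO and no-cell controls.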
KB-3-1 cytotox: qHTS assay for MDR1-selective chemotherapeutics: Primary screen using the parental adenocarcinoma cell KB-3-1; KB-3-1 viability, CellTiter-Glo ATP luminescence, 72 h; 400,000 tested, 1.4% active; Potency, µM (titrated, usually from 46.1 µM), most hits filed as cytotoxic; also: nearly all actives have a fitted effect of over 60% in size
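Cytotoxicity in the drug-sensitive parental line KB-3-1 was scored as loss of CellTiter-Glo luminescence following 72 h incubation with compound. Values come from curve fitting of normalized concentration-response data.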
MCF10A rerep: A quantitative high throughput screen for small molecules that induce DNA re-replication in MCF 10a normal breast cells; 350,000 tested, 2.9% active; AID 624296, 2012; MCF 10A DNA re-replication, Hoechst nuclear intensity, 48 h; Potency, µM (highest dose often 46.1 µM), usual class: activators; also: nearly all actives have a fitted effect of over 50% in size
Hits are given with their value; i = inactive; ? = inconclusive; nt = no result shown; [ ] = dose if it differs, or a comment. This is a sample that favours compounds with a hit; in the whole collection about 7.9% have one here. Calls follow the shape of the dose curve; as a rule, active = well fitted curve in the direction sought with a large enough effect; inconclusive = small, poorly fitted or top-dose-only effect, or another doubt; inactive = no such curve, though single readings can be large; an effect the other way counts as inactive or inconclusive.

SMILES | KB-V1 cytotox | HT1080 IDH1KD tx | SW480 rerep | HT1080-NT tox | KB-3-1 cytotox | MCF10A rerep
COc1ccc(NC(=O)c2cc(C3CCCCN3S(=O)(=O)c3ccc(C#N)cc3)on2)c(C)c1 (stereo not given) | i | i | nt | i | i | nt
CCOC(=O)CCN(Cc1cccs1)S(=O)(=O)c1ccc(Cl)cc1 | 15µM | i | i | i | i | i
O=[N+]([O-])c1cccc(CP(=O)(c2ccccc2)c2ccccc2)c1 | 20.6µM | i | i | i | i | i
Cc1cc2c(cc1NS(=O)(=O)c1ccc(NC(=O)CC(C)C)cc1)n(C)c(=O)c(=O)n2C | i | nt | nt | nt | i | nt
COc1ccc(N(CC(=O)NC2CCCCCC2)S(=O)(=O)c2c(C)nn(C)c2C)cc1 | 8.2µM | i | i | i | ? | i
CC(C)C(C)(C#N)NC(=O)CSc1ncnc2sc(-c3ccccc3)cc12 (stereo not given) | 23µM | i | i | 13µM | i | i
CC(C)(C)n1nnnc1C(c1ccc(F)cc1)N(Cc1ccc(F)cc1)Cc1ccco1 (stereo not given) | ? | i | i | i | ? | ?
CC(C)(C)c1ccc(S(=O)(=O)N(CCCN2CCOCC2)Cc2cccs2)cc1 | i | ? | ? | ? | i | 5.8µM
CCOC(=O)C/C(=N\Nc1ncnc2ccccc12)c1ccccc1 | 16µM | i | i | i | i | i
COc1ccc(/C(C)=N/OCC(=O)Nc2nc3ccccc3s2)cc1OC | 15µM | i | i | i | ? | ?
CCc1nnc(NC(=O)c2ccc(S(C)(=O)=O)cc2)s1 | i | i | ? | i | i | ?
O=C(CN1CCC(C(=O)c2ccc(F)cc2)CC1)Nc1ccccc1 | 4.61µM | ? | i | ? | i | i
O=c1[nH]c2cc3c(cc2cc1C(c1nnnn1Cc1ccccc1)N1CCCc2ccccc21)OCO3 (stereo not given) | i | ? | i | i[9.24 µM] | ? | 3.7µM
O=C(/C=C/c1cccc(F)c1)N1CCN(c2ccccn2)CC1 | i | i | i | i | i | i
O=C(Nc1ccc(Cl)cc1)Nc1ccccc1NS(=O)(=O)c1cccs1 | i | ? | i | ? | i | 18µM
O=C(CN1C(=O)/C(=C/c2ccccc2)SC1=S)N1CCN(CCc2ccccn2)CC1 | i | i | ? | i | i | 5.8µM
COc1ccc(-c2csc(NC(=O)CCn3cnc4ccccc4c3=O)n2)cc1OC | 18.4µM | i | i | i | i | i
Cc1ccc(NC(=O)Cn2c(=O)oc3cc(S(=O)(=O)N4CCC(C)CC4)ccc32)cc1C | ? | ? | ? | ? | ? | 20.6µM
Cc1ccc(C(=O)N2CCN(c3ccc(C(F)(F)F)cn3)CC2)cc1 | i | i | i | i | i | i
COc1ccc(NC(=O)Cn2c(=O)n(Cc3ccco3)c(=O)c3sc4ccccc4c32)cc1OC | i | nt | nt | nt | i | nt
O=C(c1cccs1)c1no[n+]([O-])c1C(=O)c1cccs1 | ? | ? | 13µM | 18µM | ? | 12µM
Cc1cc(C(=O)CSc2nc3ccc(Cl)cc3[nH]2)c(C)n1C | 21µM | i | i | i | i | i
CCOc1ccc(C(=O)/C=C/c2cc(OC)c(OC)c(OC)c2)cc1 | ? | 16µM | ? | ? | ? | ?
O=C1N(Cc2ccccc2F)c2ccccc2C12OCCCO2 | i | i | i | i | i | i
COc1ccccc1NC(=O)CSc1nc(O)cc(=O)n1-c1ccccc1OC | i | i | i | i | i | 15µM
SMILES | KB-V1 cytotox | HT1080 IDH1KD tx | SW480 rerep | HT1080-NT tox | KB-3-1 cytotox | MCF10A rerep
COc1ccc2cc(C(C)C(=O)Nc3cccc(S(=O)(=O)N(C)C)c3)ccc2c1 (stereo not given) | 13µM | i | i | ? | 21µM | ?
Cc1ccc(C)c(N2CCN(C(=O)C(C)n3nc(C)c4sc5ccccc5c4c3=O)CC2)c1 (stereo not given) | i | nt | nt | nt | i | nt
COc1cc(C(=O)NCCNc2nc3c(C)cccc3cc2C#N)cc(OC)c1OC | ? | i | nt | i | i | nt
COc1cc(NS(=O)(=O)c2ccc(NC(=O)c3cccc(F)c3)cc2)nc(OC)n1 | i | nt | nt | nt | i | nt
CC1CCN(CCCNC(=O)c2cc3c(s2)-c2ccccc2OC3)CC1 | i | ? | i | 23µM | 23µM | 5.8µM
Cc1ccc2c(c1)C(=O)N1[C@H]3c4cc(Br)ccc4OC[C@@H]3[C@H](c3ccccc3)[C@]1(C)C(=O)N2 | ? | ? | i | ? | i | 13µM
C(=C\c1ccccc1)/CN1CCN(C(c2cc3ccccc3o2)c2nnnn2Cc2ccccc2)CC1 (stereo not given) | 16µM | i | nt | i | i | nt
CN(C(=O)c1cc2nc(-c3ccco3)cc(C(F)(F)F)n2n1)c1ccc(OC(F)(F)Cl)cc1 | i | nt | nt | nt | i | nt
COc1ccc(C(=O)NCCNc2nc3ccc(C)cc3cc2C#N)cc1 | i | i | ? | i | i | 20.6µM
O=C(NCCc1csc(-c2ccc(Cl)cc2)n1)c1cccs1 | ? | nt | nt | nt | i | nt
CN1CCN(c2ncnc3c2ncn3[C@H]2CN(Cc3ccccc3)C[C@@H](CO)O2)CC1 | i | i | nt | i | i | nt
Cc1ccc2nc(C)c3c(c2c1)N(c1ccc(F)cc1)CC3 | ? | 14.6µM | i | 20.6µM | ? | 18.4µM
O=C(CCNS(=O)(=O)c1ccc2c(c1)CCCC(=O)N2)NCc1ccc(Cl)cc1 | i | nt | nt | nt | i | nt
CCOc1ccc(NC(=O)CN(C)CC(=O)Nc2cc(Cl)ccc2C#N)cc1OCC | i | i | i | i | i | i
O=C(Nc1ccccc1)c1nc(S(=O)(=O)Cc2ccccc2F)ncc1Cl | i | nt | nt | nt | i | nt
N#Cc1c(N)n(-c2ccc(N)cc2)c2nc3ccccc3nc12 | i | i | i | ? | i | i
CC1=C(c2ccc(C)c(C)c2)S(=O)(=O)N(Cc2ccc(C(=O)NC(C)c3ccccc3)cc2)C1=O (stereo not given) | i | nt | nt | nt | i | nt
CCn1c(=N)n(CC(O)COc2ccc(C)cc2)c2ccccc21 (stereo not given) | i | ? | ? | ? | i | i
CCCCCCn1c(=O)n2n(c1=O)[C@@H]1CN(S(=O)(=O)c3ccc(C)cc3)C[C@]1(O)[C@@H](OC(=O)NCc1ccc(OC)c(OC)c1)C2 | i | i | nt | i | i | nt
COc1cccc(/C=N/NC(=O)c2cc3c(OC)ccc(OC)c3[nH]2)c1O | i | 25.9µM | i | ? | ? | i
CCN(CC)S(=O)(=O)c1ccc2c(c1)N(CC(=O)Nc1c(C)cc(C)cc1C)C(=O)CS2 | i | nt | nt | nt | i | nt
Cc1ccccc1C(=O)N1CCCC(CCC(=O)N2CCN(c3ccccn3)CC2)C1 (stereo not given) | i | i | i | i | i | i
CCCN1C(=O)c2cccc3c(N4CCCCC4)ccc(c23)C1=O | ? | i | nt | i | i | 3.7µM
CCCCCCn1c2c(c(=N)c3c1CCC3)CCC2 | i | 1.58µM | i | 1.58µM | 2.06µM | i
CCC(CC)C(=O)N1CCc2cc(OC)c(OC)cc2C1COc1ccccc1OC (stereo not given) | i | nt | nt | nt | i | nt
C[C@H]1CN([C@@H](C)CO)C(=O)Cc2cc(NC(=O)Cc3cn(C)c4ccccc34)ccc2O[C@@H]1CN(C)S(=O)(=O)c1cn(C)cn1 | i | i | 3.66µM | i | i | i
